Among the data in ChEMBL document CHEMBL2218924, “A broad activity screen in support of a chemogenomic map for kinase signalling research and drug discovery” (Biochem J, 2013) are residual activity values, retold here.

Usually residual activity stands for the signal under treatment as a percentage of the control signal.

The target of assay [1] is Death-associated protein kinase 1 (Homo sapiens) (UniProt P53355). Conditions: at 10 µM.
The target in assay [2] is Death-associated protein kinase 2 (Homo sapiens) (UniProt Q9UIK4). The conditions noted are these: at 1 µM.
Assay [3] shares this target. The conditions noted are these: at 10 µM.
In assay [4] the target is T1, Serine/threonine-protein kinase DCLK2 (Homo sapiens) (UniProt Q8N568).
T1 sequence (whole entry): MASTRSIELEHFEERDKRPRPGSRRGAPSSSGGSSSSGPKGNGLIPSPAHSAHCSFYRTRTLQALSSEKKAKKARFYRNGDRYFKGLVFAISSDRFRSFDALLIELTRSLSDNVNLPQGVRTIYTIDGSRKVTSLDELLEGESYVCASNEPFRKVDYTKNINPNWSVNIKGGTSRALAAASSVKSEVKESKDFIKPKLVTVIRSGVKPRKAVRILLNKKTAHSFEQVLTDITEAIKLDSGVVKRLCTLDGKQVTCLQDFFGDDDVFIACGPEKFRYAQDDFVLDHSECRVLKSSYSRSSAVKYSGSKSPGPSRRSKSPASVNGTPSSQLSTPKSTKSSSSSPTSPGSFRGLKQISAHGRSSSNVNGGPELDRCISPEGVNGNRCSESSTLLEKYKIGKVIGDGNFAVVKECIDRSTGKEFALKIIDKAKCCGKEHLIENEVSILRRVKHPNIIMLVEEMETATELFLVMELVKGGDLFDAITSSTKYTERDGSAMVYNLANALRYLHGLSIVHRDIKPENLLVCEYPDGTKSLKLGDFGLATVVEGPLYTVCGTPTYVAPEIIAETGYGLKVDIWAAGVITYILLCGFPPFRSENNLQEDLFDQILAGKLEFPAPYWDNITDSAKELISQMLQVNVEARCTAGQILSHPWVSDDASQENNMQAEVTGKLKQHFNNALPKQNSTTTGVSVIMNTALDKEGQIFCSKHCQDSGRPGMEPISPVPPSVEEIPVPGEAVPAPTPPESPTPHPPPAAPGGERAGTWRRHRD
The conditions noted are these: at 1 µM.

The target in assay [5] is T1, Serine/threonine-protein kinase DCLK2 (Homo sapiens). Conditions: at 10 µM.
The target of assay [6] is T2, Discoidin domain-containing receptor 2 (Homo sapiens) (UniProt Q16832).
T2 sequence (whole entry): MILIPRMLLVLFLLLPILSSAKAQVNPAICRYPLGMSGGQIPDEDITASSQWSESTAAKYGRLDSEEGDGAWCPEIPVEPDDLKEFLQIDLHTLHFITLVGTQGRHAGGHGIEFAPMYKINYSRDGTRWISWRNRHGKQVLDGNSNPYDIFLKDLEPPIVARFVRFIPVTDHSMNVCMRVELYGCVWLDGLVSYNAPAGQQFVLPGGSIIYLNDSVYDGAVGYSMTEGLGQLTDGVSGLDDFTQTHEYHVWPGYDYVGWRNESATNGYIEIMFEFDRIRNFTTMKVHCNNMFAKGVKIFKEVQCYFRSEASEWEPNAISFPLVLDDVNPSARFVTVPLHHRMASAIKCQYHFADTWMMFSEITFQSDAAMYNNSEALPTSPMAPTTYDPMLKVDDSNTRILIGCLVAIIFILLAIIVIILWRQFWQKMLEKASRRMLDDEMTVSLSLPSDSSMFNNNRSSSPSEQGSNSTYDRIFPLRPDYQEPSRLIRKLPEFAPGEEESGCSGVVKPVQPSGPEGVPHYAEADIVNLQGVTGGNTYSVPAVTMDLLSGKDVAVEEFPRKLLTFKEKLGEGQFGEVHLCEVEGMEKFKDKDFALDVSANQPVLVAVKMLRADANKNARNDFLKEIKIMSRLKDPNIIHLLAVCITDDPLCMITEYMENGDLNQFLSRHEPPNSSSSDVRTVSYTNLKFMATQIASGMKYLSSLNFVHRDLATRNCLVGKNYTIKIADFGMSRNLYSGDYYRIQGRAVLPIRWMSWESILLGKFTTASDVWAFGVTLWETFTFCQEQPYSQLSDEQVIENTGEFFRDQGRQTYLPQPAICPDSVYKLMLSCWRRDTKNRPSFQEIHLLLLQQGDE
Conditions: at 10 µM.

Assay [7] concerns the target T3, Serine/threonine-protein kinase 17A (Homo sapiens) (UniProt Q9UEE5).
T3 sequence (whole entry): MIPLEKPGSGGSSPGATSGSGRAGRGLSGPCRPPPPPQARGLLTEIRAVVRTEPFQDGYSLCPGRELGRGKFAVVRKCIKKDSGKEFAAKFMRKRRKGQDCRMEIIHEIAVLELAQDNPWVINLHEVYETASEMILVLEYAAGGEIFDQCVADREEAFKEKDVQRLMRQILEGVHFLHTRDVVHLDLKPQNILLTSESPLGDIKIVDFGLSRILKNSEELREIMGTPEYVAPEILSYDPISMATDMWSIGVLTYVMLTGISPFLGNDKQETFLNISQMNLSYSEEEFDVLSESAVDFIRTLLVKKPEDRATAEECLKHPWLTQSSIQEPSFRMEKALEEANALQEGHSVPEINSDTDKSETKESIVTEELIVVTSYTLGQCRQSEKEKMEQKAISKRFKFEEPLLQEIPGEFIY
The conditions noted are these: at 1 µM.

Assay [8] addresses T3, Serine/threonine-protein kinase 17A (Homo sapiens). The conditions noted are these: at 10 µM.
The target in assay [9] is T4, Ephrin type-A receptor 1 (Homo sapiens) (UniProt P21709).
T4 sequence (whole entry): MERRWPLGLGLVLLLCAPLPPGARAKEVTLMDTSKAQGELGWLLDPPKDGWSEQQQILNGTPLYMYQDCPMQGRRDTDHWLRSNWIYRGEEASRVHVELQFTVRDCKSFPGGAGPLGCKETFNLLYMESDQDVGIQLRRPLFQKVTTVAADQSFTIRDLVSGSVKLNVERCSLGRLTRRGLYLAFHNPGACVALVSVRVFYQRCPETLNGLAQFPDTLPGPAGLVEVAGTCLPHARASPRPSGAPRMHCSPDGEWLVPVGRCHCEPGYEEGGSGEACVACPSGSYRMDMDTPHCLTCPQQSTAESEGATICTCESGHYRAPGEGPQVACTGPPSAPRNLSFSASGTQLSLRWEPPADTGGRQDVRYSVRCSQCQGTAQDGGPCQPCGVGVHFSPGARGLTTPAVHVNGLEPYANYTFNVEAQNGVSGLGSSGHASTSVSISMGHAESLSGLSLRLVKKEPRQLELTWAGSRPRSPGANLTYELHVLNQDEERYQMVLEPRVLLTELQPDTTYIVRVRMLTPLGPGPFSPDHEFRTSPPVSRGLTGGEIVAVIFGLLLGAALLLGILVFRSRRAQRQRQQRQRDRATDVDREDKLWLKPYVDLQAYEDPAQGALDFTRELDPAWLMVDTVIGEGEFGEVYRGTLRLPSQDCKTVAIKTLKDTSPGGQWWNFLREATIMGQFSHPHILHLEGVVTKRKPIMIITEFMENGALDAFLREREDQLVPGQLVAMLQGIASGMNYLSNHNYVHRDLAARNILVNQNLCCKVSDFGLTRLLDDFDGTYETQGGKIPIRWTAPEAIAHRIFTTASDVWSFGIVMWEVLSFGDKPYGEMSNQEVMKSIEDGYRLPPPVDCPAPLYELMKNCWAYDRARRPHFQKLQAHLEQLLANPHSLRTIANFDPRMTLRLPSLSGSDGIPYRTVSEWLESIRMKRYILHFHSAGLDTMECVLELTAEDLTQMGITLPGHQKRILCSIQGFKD
The conditions noted are these: at 1 µM.

Assay [10] concerns the target T4, Ephrin type-A receptor 1 (Homo sapiens). Conditions: at 10 µM.
In assay [11] the target is Ephrin type-A receptor 2 (Homo sapiens) (UniProt P29317). Conditions: at 1 µM.
Assay [12] shares this target. Conditions: at 10 µM.
The target in assay [13] is T5, Ephrin type-A receptor 3 (Homo sapiens) (UniProt P29320).
T5 sequence (whole entry): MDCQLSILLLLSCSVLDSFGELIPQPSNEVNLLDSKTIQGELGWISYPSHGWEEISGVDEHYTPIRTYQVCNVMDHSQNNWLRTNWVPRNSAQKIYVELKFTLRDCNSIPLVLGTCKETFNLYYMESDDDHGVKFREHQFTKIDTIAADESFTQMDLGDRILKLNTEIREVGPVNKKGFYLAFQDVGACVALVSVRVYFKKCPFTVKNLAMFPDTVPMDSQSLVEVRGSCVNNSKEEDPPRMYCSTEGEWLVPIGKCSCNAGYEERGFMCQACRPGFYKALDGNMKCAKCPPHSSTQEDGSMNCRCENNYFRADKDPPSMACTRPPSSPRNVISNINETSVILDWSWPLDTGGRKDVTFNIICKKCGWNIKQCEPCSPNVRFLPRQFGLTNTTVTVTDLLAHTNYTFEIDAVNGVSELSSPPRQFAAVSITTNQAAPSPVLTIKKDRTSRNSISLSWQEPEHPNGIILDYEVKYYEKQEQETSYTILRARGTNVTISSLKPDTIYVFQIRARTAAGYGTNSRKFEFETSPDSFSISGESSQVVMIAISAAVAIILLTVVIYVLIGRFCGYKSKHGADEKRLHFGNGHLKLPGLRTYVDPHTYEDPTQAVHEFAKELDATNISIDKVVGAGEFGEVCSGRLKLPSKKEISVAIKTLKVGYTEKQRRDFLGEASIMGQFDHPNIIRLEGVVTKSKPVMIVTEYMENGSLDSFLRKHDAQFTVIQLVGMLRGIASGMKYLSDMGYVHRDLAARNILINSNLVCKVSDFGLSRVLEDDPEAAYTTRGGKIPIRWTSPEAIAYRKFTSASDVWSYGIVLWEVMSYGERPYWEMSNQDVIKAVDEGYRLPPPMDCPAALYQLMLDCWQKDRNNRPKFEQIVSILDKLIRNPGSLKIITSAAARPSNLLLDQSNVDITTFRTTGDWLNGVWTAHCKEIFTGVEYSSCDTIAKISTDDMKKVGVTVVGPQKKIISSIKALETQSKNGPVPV
The conditions noted are these: at 1 µM.

For assay [14], the target named is T2, Discoidin domain-containing receptor 2 (Homo sapiens). Conditions: at 1 µM.
In assay [15] the target is T6, Dual specificity tyrosine-phosphorylation-regulated kinase 2 (Homo sapiens) (UniProt Q92630).
T6 sequence (whole entry): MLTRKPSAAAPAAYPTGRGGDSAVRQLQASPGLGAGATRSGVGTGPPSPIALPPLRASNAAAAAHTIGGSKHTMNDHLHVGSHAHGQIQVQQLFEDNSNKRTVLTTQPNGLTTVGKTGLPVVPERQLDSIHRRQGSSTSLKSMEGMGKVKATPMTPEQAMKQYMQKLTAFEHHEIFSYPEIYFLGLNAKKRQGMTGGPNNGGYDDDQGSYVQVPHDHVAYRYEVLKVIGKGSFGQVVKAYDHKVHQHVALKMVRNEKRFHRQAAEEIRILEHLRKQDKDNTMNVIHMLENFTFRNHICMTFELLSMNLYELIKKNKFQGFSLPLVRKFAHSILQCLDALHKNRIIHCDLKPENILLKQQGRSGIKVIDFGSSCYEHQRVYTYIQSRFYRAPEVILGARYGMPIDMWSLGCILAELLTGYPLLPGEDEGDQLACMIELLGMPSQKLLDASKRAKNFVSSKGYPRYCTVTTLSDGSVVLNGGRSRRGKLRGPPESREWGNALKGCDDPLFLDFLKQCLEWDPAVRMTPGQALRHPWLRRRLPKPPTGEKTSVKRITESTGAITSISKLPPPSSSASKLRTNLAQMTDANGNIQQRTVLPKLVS
The conditions noted are these: at 10 µM.

Chain of Death-associated protein kinase 2 (Homo sapiens) (Q9UIK4 whole entry, looked up): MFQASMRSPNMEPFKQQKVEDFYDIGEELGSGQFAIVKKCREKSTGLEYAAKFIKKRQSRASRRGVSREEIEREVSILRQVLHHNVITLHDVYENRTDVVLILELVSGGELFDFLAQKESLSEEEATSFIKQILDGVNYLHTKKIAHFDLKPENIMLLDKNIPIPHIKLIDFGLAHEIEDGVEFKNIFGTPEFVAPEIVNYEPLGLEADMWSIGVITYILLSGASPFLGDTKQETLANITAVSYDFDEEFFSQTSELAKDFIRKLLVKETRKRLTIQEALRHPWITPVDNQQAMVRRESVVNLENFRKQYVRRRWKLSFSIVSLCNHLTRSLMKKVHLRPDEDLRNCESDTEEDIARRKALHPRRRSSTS
Chain of Ephrin type-A receptor 2 (Homo sapiens) (P29317 whole entry): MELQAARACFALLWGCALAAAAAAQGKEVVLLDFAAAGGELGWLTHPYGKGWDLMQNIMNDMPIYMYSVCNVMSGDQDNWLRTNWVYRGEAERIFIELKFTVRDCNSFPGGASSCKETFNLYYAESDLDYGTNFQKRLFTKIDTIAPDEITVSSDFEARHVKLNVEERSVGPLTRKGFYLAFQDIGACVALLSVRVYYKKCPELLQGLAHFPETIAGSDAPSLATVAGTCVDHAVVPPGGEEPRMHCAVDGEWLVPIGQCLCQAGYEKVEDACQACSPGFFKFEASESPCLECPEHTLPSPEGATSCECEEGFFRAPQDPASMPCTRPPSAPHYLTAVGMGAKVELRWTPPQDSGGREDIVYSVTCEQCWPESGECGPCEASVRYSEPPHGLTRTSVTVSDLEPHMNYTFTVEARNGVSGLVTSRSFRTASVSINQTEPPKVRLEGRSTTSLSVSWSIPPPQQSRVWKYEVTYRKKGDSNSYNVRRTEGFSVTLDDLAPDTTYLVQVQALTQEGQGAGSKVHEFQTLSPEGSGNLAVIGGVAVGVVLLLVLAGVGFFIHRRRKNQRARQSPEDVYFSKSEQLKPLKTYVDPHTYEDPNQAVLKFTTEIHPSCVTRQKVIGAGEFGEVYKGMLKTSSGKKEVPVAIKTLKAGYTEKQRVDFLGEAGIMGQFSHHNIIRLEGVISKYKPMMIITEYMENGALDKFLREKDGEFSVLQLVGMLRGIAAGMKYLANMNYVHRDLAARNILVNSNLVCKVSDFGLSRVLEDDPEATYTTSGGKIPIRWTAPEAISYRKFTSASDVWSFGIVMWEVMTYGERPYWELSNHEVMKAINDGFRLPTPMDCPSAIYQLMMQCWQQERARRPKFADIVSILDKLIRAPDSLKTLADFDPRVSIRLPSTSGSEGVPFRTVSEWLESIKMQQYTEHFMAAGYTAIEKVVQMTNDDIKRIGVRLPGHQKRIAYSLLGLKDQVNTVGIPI
Chain of Death-associated protein kinase 1 (Homo sapiens) (P53355 whole entry, looked up): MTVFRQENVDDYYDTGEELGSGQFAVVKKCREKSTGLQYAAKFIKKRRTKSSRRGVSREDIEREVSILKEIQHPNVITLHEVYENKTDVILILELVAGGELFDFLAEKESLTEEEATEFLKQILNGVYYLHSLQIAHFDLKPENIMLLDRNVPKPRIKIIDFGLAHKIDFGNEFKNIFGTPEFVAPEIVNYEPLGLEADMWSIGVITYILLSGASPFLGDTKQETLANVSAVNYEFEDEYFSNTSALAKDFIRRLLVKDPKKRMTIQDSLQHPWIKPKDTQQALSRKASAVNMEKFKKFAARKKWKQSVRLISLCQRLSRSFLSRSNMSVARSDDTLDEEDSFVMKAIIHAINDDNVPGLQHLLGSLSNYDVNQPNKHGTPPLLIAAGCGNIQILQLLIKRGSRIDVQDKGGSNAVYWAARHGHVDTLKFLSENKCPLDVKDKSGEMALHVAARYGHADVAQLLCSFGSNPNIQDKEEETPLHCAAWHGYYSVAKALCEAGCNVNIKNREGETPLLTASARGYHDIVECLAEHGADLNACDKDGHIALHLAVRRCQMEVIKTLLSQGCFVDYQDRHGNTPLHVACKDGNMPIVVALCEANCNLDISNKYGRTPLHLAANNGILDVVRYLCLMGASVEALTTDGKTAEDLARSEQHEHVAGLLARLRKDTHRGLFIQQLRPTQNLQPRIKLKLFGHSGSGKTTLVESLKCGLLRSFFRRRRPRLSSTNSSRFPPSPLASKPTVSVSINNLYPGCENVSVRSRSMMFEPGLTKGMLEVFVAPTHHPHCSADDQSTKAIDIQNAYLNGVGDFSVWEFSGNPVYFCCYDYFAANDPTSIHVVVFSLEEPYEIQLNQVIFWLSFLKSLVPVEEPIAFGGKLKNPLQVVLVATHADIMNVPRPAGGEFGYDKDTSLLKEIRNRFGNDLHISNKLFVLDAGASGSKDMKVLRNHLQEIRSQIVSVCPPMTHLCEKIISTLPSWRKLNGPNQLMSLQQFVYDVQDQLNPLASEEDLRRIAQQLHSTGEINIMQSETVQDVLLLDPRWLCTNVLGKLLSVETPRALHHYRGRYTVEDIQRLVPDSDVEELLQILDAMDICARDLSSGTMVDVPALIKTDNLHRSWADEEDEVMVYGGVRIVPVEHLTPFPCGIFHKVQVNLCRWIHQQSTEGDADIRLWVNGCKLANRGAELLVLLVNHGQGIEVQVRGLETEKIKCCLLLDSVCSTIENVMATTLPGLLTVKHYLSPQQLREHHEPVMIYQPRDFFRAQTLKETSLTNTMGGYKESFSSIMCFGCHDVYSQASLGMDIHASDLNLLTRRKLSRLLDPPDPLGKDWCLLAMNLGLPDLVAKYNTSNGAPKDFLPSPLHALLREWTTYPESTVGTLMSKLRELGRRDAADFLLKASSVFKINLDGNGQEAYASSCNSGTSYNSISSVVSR

Regarding `NC(=O)Nc1sc(-c2ccc(F)cc2)cc1C(N)=O`, the residual activity in assay [1] turned out to be 70%; in [2], 95%; in [3], 64%; in assay [4], 96%; in assay [5] it was 78%; in assay [6] it was 40%. For the same molecule, the residual activity was 69% in assay [7]; 39% in [8]; 9% in assay [9]; 6% in assay [10]; 32% in assay [11]; 4% in assay [12]. The residual activity in [13] was 80%.
For `CSc1nc(-c2ccc(F)cc2)c(-c2ccnc(NC(C)c3ccccc3)c2)[nH]1` (stereo not given), the residual activity stood at 96% in assay [1]; 101% in [2]; 95% in assay [3]; 137% in [4]; 100% in [5]; 98% in [14]. Besides, the residual activity was determined as 93% in assay [6]; 72% in assay [8]; 86% in assay [15]; 101% in assay [9]; 78% in assay [10]; 87% in [11].
